Where “and” joins values, the source holds several entries; their conditions need not be identical. Identical values can stand only once. About 4,000 (25%) of roughly 16,000 compounds were called active. About 26% were inconclusive and are not listed. Calls come from the whole dose curve; as a rule, active = well fitted curve in the direction sought with a large enough effect; inconclusive = small, poorly fitted or top-dose-only effect, or effect the other way; inactive = no such curve, though single readings can be large or run the other way. These entries were drawn from the full list.

22 molecules from PubChem BioAssay AID1851 (National Center for Advancing Translational Sciences (NCATS), 2009) can be followed below.
% is set by controls: 0 for no effect and ±100 for the full control effect.

Sequence of Cytochrome P450 2C9 (Homo sapiens) (P11712 whole entry, looked up): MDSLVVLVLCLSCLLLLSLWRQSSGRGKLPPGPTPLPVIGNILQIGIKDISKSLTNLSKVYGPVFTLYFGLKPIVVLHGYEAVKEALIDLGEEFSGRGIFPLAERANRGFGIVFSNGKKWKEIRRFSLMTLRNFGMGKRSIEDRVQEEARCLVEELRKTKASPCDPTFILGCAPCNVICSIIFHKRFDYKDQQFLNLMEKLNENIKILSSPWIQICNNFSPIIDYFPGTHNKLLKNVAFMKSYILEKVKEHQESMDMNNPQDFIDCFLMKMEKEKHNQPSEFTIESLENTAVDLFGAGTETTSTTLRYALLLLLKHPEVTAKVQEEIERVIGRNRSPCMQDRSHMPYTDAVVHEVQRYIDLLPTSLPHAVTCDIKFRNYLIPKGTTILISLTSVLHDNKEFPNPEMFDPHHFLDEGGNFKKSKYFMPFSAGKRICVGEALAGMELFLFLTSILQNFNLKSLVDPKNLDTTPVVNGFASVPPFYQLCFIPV

The experiment has as its target Cytochrome P450 2C9 (Homo sapiens) (UniProt P11712). In words: Cytochrome panel assay with activity outcomes. Conditions: recombinant CYP, pro-luciferin dealkylation, luminescence, p450-cyp2c9; series mostly up to 57.1 µM; activity, negative = inhibition: at the top concentration.
With `CN(C)S(=O)(=O)c1nc(Cl)c2[nH]cnc2n1`, the activity, negative = inhibition is 1.52% [at 11.4 µM] (inactive).
For `O=C(CC(c1ccccc1)c1ccccc1)Nc1ccc2c(c1)OCCO2`, the AC50 is 4.47 µM (active).
For the molecule `Nc1nc(SCc2ccccc2[N+](=O)[O-])c2[nH]cnc2n1`, the activity, negative = inhibition was -28.6% [at 11.4 µM] (inactive).
Regarding `COc1cc(/C=C(/C#N)c2nc3ccccc3[nH]2)ccc1OCC(=O)Nc1ccccc1C`, the AC50 is 3.16 µM (active).
Turning to `COc1ccccc1-c1nc(NCc2cccnc2)c2ccccc2n1`, the activity, negative = inhibition is 5.64% [at 2.29 µM] (inactive).
On the same count and under the same terms, the result for `C/C(CC(=O)NC1CCCC1)=N\NC(=O)Cc1cccs1` reads -10.1% (inactive); that for `Cc1cnc(CNc2nc(-c3ccc(N(C)C)cc3)nc3ccccc23)cn1`, -14.7% [at 2.29 µM] (inactive).
For the molecule `COC(=O)[C@@]1(Cc2ccccc2)[C@H]2c3cc(C(=O)N4CCCC4)n(Cc4ccc(O)c(OC)c4)c3C[C@H]2CN1C(=O)c1ccccc1`, the AC50 is 2.51 µM (active).
As to `COc1ccc(O[C@H]2C=C[C@@H](c3ccccc3)O[C@H]2COC(=O)CC/C(C)=N\O[C@@H](C)c2cn([C@H](CO)Cc3ccccc3)nn2)cc1`, the AC50 was 1.26 µM (active).
Same read-out and setting: the same measure for `CC1(c2ccccc2)NC(=O)N(CC(=O)NCCC2=CCCCC2)C1=O` (configuration not stated): 25.1 µM (active).
For the molecule `CS(=O)(=O)c1ccc(-c2cc(Br)sc2-c2ccc(F)cc2)cc1`, the AC50 was 0.794 µM (active).
For `O=C(O)/C=C\C(=O)Nc1ccccn1`, the activity, negative = inhibition is 25.1% [at 11.4 µM] (inactive).
For `COC(=O)c1c(C)nc2ccccc2c1C(=O)O`, the “activity, negative = inhibition” value is -8.6% (inactive).
For `Cc1noc(C)c1C(=O)N1CCC[C@@]2(CCN(C(=O)Nc3cccc(F)c3)C2)C1`, the “activity, negative = inhibition” value was -5.02% (inactive).
Consider `O=C(Nn1cc(C(=O)N2CCN(c3ccccc3F)CC2)c2ccccc2c1=O)c1cnccn1`, for which the AC50 is 4.47 µM (active).
As for `CCOC(=O)C(NC(C)=O)C(=O)O` (configuration not stated), the “activity, negative = inhibition” value was -29.6% (inactive).
Same read-out and setting: the result for `COc1ccc(F)cc1S(=O)(=O)NC(Cc1ccccc1)C(N)=O` (configuration not stated) reads -18.3% (inactive).
Still for that read-out and setting: the same measure for `Cc1cc(N2CCN(C)CC2)n2nc(-c3ccc(Cl)cc3)nc2n1`: 6.91% [at 11.4 µM] (inactive); for `O=C1C[C@@H](O)[C@@H](O)[C@H]2[C@@H]3C(=O)N(c4cccc(Oc5ccccc5)c4)C(=O)[C@@H]3CC[C@H]12`: -10.3% [at 11.4 µM] (inactive) and 1.22% [at 11.4 µM] (inactive).
Consider `CC(C)N=c1scc(-c2ccco2)n1/N=C/c1ccc(O)c(O)c1`, for which the half-maximal activity concentration (AC50) was 11.2 µM (active).
For `O=C1C(O)=C(O)C(=O)C(O)=C1O`, the activity, negative = inhibition was 3.72% [at 25.6 µM] (inactive).
Take `O=C(NNS(=O)(=O)c1ccccc1)c1cccnc1`: the “activity, negative = inhibition” value was 2.91% [at 11.4 µM] (inactive).
